Reference: PubChem BioAssay (NCATS)
Inconclusive results are not listed. Active and inactive are the calls of the source. Unless noted, calls follow the shape of the dose curve; as a rule, active = well fitted curve in the direction sought with a large enough effect; inconclusive = small, poorly fitted or top-dose-only effect, or another doubt; inactive = no such curve, though single readings can be large; an effect the other way counts as inactive or inconclusive.

Legend:
[1] = target: Cytochrome P450 1A2 (Homo sapiens) (UniProt P05177); assay: p450-cyp1a2 (AID 410; calls by dose curve; also: potency is read from the fitted curve at half-maximal effect); conditions: recombinant CYP1A2, luciferin-ME demethylation, luminescence; series mostly up to 25.6 µM
Procedure, shortened: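 Luminescent readout of luciferin formed from Luciferin-ME by human CYP1A2; data normalized against complete inhibition by 57 uM furafylline. Enzyme 20nM, substrate 100uM at Km, 100mM KPO4 buffer, 60 min reaction at room temperature.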

[2] = target: Cytochrome P450 3A4 (Homo sapiens) (UniProt P08684); assay: qHTS Assay for Activators of Cytochrome P450 3A4 (AID 885); conditions: recombinant CYP3A4, Luciferin-PPXE luminescence, 60 min; series mostly up to 57.1 µM; also: nearly all actives have a fitted effect of over 65% in size
Procedure, shortened: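 Signal was normalized against complete inhibition by 57 uM ketoconazole. The reaction used 20nM CYP3A4 with 25uM Luciferin-PPXE, 10-min compound preincubation and a 60-min NADPH-supported step at RT.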

[3] = target: Cytochrome P450 2D6 (Homo sapiens) (UniProt P10635); assay: qHTS Assay for Inhibitors and Substrates of Cytochrome P450 2D6 (AID 891); conditions: recombinant CYP2D6, luciferin-ME EGE luminescence; series mostly up to 57.1 µM; also: potency is read from the fitted curve at half-maximal effect; nearly all actives have a fitted effect of over 60% in size
Procedure, shortened: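 Human CYP2D6 (5 nM) with 30 uM Luciferin-ME EGE (at Km) in 100 mM KPO4, compound preincubated 10 min, then NADPH regeneration system for 60 min at room temperature. Luciferin read by luminescence; normalized to 1.43 uM quinidine.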

[4] = S16 Schwann cell PMP22 intronic element beta-lactamase assay (AID 624044; calls by dose curve;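 also: 0% = DMSO and -100% = potassium clavulanate positive control; nearly all actives have a fitted effect of over 15% in size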); conditions: S16 rat Schwann cells, PMP22 element beta-lactamase FRET, 24 h; series mostly up to 17.1 µM
Procedure, shortened: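 Rat S16 Schwann cells with beta-Lac driven by a PMP22 intronic element, compound-treated 24 h at 37 °C. LiveBLAzer FRET B/G read: 460 nm normalized to potassium clavulanate vs DMSO; 535 nm FRET as viability; concentration-effect curves classified.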

7G8 = assay: qHTS profiling for inhibitors of Plasmodium falciparum proliferation (AID 504749); also: nearly all actives have a fitted effect of over 60% in size; also: potency is read from the fitted curve at half-maximal effect; conditions: P. falciparum in erythrocytes, SYBR Green DNA, 72 h; series mostly up to 12.8 µM
Procedure, shortened: (§1)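 Parasite proliferation within erythrocytes, 72 h exposure. Endpoint: SYBR Green I fluorescence after overnight lysis at room temperature. Controls: 0.29 uM artemisinin, DMSO.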

CP215 = assay: as above; conditions: P. falciparum in erythrocytes, SYBR Green DNA, 72 h; series mostly up to 12.8 µM
Procedure, shortened: as §1

CP260 = assay: as above; conditions: P. falciparum in erythrocytes, SYBR Green DNA, 72 h; series mostly up to 12.8 µM
Procedure, shortened: as §1

DFO2036 = assay: as above; conditions: P. falciparum in erythrocytes, SYBR Green DNA, 72 h; series mostly up to 12.8 µM
Procedure, shortened: as §1

CP203 = assay: as above; conditions: P. falciparum in erythrocytes, SYBR Green DNA, 72 h; series mostly up to 12.8 µM
Procedure, shortened: as §1

CP335 = assay: as above; conditions: P. falciparum in erythrocytes, SYBR Green DNA, 72 h; series mostly up to 12.8 µM
Procedure, shortened: as §1

GB4 = assay: as above; conditions: P. falciparum in erythrocytes, SYBR Green DNA, 72 h; series mostly up to 12.8 µM
Procedure, shortened: as §1

ICS = assay: as above; conditions: P. falciparum in erythrocytes, SYBR Green DNA, 72 h; series mostly up to 12.8 µM
Procedure, shortened: as §1

P94_40 = assay: as above; conditions: P. falciparum in erythrocytes, SYBR Green DNA, 72 h; series mostly up to 12.8 µM
Procedure, shortened: as §1

PC26 = assay: as above; conditions: P. falciparum in erythrocytes, SYBR Green DNA, 72 h; series mostly up to 12.8 µM
Procedure, shortened: as §1

TAB109 = assay: as above; conditions: P. falciparum in erythrocytes, SYBR Green DNA, 72 h; series mostly up to 12.8 µM
Procedure, shortened: as §1

W2 = assay: as above; conditions: P. falciparum in erythrocytes, SYBR Green DNA, 72 h; series mostly up to 12.8 µM
Procedure, shortened: as §1

[5] = Confirmation and Secondary Assay for Modulators of Hemoglobin Beta Chain Splicing at IVS2 654 locus (AID 910); conditions: HeLa EGFP-654 splicing reporter, GFP fluorescence, 48 h; series mostly up to 46.1 µM;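 also: per-well total GFP intensity by laser scanning cytometry after 2-day treatment; % of control where 0% means no effect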
Procedure, shortened: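 HeLa cells stably carrying EGFP interrupted by mutant beta-globin IVS2-654 intron (CMV-driven) were treated with compound for 2 days at 37C; corrected splicing was scored as total peak GFP intensity per well (488 nm excitation, 500-520 nm emission).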

[6] = qHTS Assay for Identification of Small Molecule Agonists for Hypoxia Response Element Signaling Pathway (AID 914; active = well fitted activation curve with a large enough effect in the signal ratio, with a control signal flat, not every such curve was filed as active; the % refers to the signal ratio; also: % of control where 0% means no effect); conditions: ME-180 HRE-bla reporter, beta-lactamase ratio, CoCl2, 17 h; activation: active compounds read high
Procedure, shortened: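 ME-180 cells carrying an HRE-driven beta-lactamase reporter were treated with compounds in a titration series plus an EC50 level of CoCl2 for 17 h at 37 degrees Celsius; CCF4 readout as the 460nm/530nm ratio gave AC50 values.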

[7] = target: Cytochrome P450 3A4 (Homo sapiens) (UniProt P08684); assay: qHTS Assay for Inhibitors and Substrates of Cytochrome P450 3A4 (AID 884); conditions: recombinant CYP3A4, Luciferin-PPXE luminescence; series mostly up to 57.1 µM; also: potency is read from the fitted curve at half-maximal effect; nearly all actives have a fitted effect of over 50% in size
Procedure, shortened: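 20 nM human CYP3A4 with 25 uM Luciferin-PPXE (at KM) in 200 mM KPO4, preincubated 10 min with compound; NADPH regeneration started a 60 min RT reaction. Luciferin detected by luminescence, normalized to 57 uM ketoconazole as full inhibition.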

[8] = S16 Schwann cell viability assay (CellTiter-Glo assay) (AID 624031); conditions: S16 rat Schwann cells viability, 24 h; series mostly up to 25.7 µM;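 also: cellular ATP luminescence as a viability measure; plate controls were DMSO-treated cells for no effect and cell-free wells for full effect; nearly all actives have a fitted effect of over 70% in size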
Procedure, shortened: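 Native S16 rat Schwann cells in DMEM/10% FBS without phenol red were incubated overnight, then exposed to compounds for 24 h at 37 °C/5% CO2. Viability was read as ATP luminescence (CellTiter-Glo), normalized to no-cell wells and DMSO (0%).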

Sequence of Cytochrome P450 2D6 (Homo sapiens) (P10635 whole entry, looked up): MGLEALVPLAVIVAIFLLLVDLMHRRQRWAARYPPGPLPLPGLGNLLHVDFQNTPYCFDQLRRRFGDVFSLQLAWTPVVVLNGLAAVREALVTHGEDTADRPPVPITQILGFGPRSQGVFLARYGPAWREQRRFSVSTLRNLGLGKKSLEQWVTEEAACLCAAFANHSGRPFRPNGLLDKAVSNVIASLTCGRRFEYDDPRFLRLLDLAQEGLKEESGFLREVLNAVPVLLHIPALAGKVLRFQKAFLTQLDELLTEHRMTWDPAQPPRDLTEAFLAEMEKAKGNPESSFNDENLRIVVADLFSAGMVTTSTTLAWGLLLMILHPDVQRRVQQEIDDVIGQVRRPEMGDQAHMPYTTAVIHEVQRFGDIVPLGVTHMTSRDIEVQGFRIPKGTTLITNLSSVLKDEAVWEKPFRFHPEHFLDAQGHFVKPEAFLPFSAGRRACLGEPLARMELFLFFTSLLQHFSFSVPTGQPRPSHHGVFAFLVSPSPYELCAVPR
Sequence of Cytochrome P450 1A2 (Homo sapiens) (P05177 whole entry, looked up): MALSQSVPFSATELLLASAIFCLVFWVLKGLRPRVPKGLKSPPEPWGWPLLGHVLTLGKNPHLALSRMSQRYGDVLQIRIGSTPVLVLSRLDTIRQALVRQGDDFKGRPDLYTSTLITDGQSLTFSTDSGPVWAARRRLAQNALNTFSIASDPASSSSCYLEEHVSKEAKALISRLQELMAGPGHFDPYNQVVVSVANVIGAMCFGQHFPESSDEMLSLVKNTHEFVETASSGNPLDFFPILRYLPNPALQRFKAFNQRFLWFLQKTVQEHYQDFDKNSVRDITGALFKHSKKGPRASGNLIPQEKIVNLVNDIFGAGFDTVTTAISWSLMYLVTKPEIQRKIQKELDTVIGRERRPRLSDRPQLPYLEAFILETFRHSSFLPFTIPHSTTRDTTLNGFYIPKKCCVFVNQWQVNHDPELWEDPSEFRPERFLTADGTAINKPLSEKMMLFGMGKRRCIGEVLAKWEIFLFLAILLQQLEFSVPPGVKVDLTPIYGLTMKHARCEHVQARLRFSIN
Sequence of Cytochrome P450 3A4 (Homo sapiens) (P08684 whole entry, looked up): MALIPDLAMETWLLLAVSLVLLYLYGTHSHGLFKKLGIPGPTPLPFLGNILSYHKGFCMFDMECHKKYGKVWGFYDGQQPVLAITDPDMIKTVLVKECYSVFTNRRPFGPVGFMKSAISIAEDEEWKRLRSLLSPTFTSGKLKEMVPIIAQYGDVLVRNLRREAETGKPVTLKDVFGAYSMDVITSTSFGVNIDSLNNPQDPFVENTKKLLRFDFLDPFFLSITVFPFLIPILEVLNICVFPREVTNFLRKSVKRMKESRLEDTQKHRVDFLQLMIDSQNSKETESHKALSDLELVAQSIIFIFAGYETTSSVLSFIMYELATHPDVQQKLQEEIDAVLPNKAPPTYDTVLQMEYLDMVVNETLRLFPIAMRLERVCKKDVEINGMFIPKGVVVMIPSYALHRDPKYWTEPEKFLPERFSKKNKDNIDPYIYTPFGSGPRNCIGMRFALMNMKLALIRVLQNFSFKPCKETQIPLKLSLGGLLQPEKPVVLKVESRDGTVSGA

CNCCC=C1c2ccccc2C=Cc2ccccc21
inactive: Potency [2]
active: Potency [1] 6.31 µM | Potency [3] 5.01 µM

Cc1ccc2c(c1)c1c3n2CCN[C@H]3CCC1
active: Potency (7G8) 6.31 µM
inactive: Potency [4] | Potency (CP215) | Potency (CP260) | Potency (DFO2036)

CC(C)(C)CC(C)(C)c1ccc(OCOCCOCCO)c(Cc2cc(C(C)(C)CC(C)(C)C)cc(Cc3cc(C(C)(C)CC(C)(C)C)ccc3OCOCCOCCO)c2OCOCCOCCO)c1
inactive: Potency [1] | Potency [2]

O=C(N/N=C\c1ccc([N+](=O)[O-])o1)c1ccc(O)cc1
active: Potency (7G8) 0.794 µM | Potency (CP203) 5.1 µM | Potency (CP215) 4.55 µM | Potency (CP260) 2.51 µM | Potency (CP335) 2.03 µM | Potency (DFO2036) 2.82 µM | Potency (GB4) 1.81 µM | Potency (ICS) 1.41 µM | Potency (P94_40) 3.55 µM | Potency (PC26) 5.73 µM | Potency (TAB109) 2.24 µM | Potency (W2) 1.81 µM
inactive: Potency [4]

CS(=O)(=O)Nc1cccc(-c2nc(Nc3ccccc3)c3ccccc3n2)c1
inactive: Potency [2] | Potency [5] | activation [6] 6.74%
active: Potency [1] 0.794 µM

O=C(c1cc(C(F)(F)F)cc(C(F)(F)F)c1)N1CCC[C@@]2(CCN(c3ccccn3)C2)C1
active: Potency [1] 25.1 µM | Potency [7] 3.98 µM
inactive: Potency [2]

COc1ccc(C[C@@](C)(N)C(=O)O)cc1OC
inactive: outcome [8] | Potency [4] | Potency (7G8) | Potency (CP203) | Potency (CP215) | Potency (CP260) | Potency (DFO2036) | Potency (GB4) | Potency (ICS) | Potency (P94_40) | Potency (PC26) | Potency (TAB109) | Potency (W2)

c1ccc2c3c([nH]c2c1)[C@@H]1[C@H]2CC[C@H]([C@H]4CCCN[C@H]42)N1CC3
active: Potency [1] 15.8 µM | Potency [3] 7.94 µM

CC(=O)OCC(=O)[C@@]12OC(C)(C)O[C@@H]1C[C@H]1[C@H]3C[C@H](F)C4=CC(=O)C=C[C@@]4(C)[C@]3(F)[C@H](O)C[C@@]12C
inactive: Potency (CP203) | Potency (CP215) | Potency (CP260) | Potency (CP335) | Potency (DFO2036) | Potency (GB4) | Potency (ICS) | Potency (P94_40) | Potency (PC26) | Potency (TAB109) | Potency (W2)

CCC(=O)O[C@@]1(C(=O)SCF)[C@@H](C)C[C@H]2[C@@H]3C[C@@H](F)C4=CC(=O)C=C[C@@]4(C)[C@]3(F)[C@@H](O)C[C@]21C
active: Potency (7G8) 2.82 µM | Potency (ICS) 2.51 µM | Potency (W2) 3.22 µM
inactive: Potency [1] | outcome [8] | Potency [4] | Potency (CP203) | Potency (CP215)

COc1cc2nc(N3CCN(C(=O)[C@@H]4COc5ccccc5O4)CC3)nc(N)c2cc1OC
inactive: Potency [1] | outcome [8] | Potency (CP215)
active: Potency (7G8) 7.08 µM | Potency (W2) 5.36 µM

CC(=O)[C@@H]1CC[C@@H]2[C@@H]3C[C@H](C)C4=CC(=O)CC[C@@]4(C)[C@H]3[C@H](O)C[C@]21C
inactive: Potency [1] | Potency [2] | outcome [8] | Potency [4] | Potency (CP203) | Potency (CP215) | Potency (CP260) | Potency (CP335) | Potency (DFO2036) | Potency (GB4) | Potency (PC26) | Potency (TAB109)

C[C@H](N[C@@H](C)COc1ccccc1)[C@H](O)c1ccc(O)cc1
inactive: outcome [8] | Potency [4] | Potency (7G8) | Potency (CP215) | Potency (CP260) | Potency (CP335) | Potency (DFO2036) | Potency (ICS) | Potency (P94_40) | Potency (PC26) | Potency (TAB109)
active: Potency [3] 0.316 µM | Potency (W2) 4.55 µM

Nc1ccn([C@@H]2CC[C@H](CO)O2)c(=O)n1
inactive: Potency [1]

CN(C)CCn1nnnc1SCC1=C(C(=O)O)N2C(=O)[C@@H](NC(=O)Cc3csc(N)n3)[C@@H]2SC1
inactive: Potency (CP203) | Potency (CP215)
active: Potency (7G8) 3.55 µM | Potency (ICS) 2.51 µM | Potency (W2) 6.42 µM

CCN[C@@H]1CN(CCCOC)S(=O)(=O)c2sc(S(N)(=O)=O)cc21
inactive: Potency [4] | Potency (7G8) | Potency (CP203) | Potency (CP215) | Potency (CP260) | Potency (CP335) | Potency (DFO2036) | Potency (GB4) | Potency (ICS) | Potency (PC26) | Potency (TAB109) | Potency (W2)

COc1cc2cc3c4cc(OC)c(OC)cc4cc[n+]3c(C)c2cc1OC
active: Potency [7] 15.8 µM
inactive: Potency [1] | Potency [2] | Potency [5]

Cc1ncc([N+](=O)[O-])n1C[C@H](O)CCl
inactive: activation [6] -4.65% | outcome [8] | Potency [4] | Potency (7G8) | Potency (CP203) | Potency (CP215) | Potency (CP260) | Potency (CP335) | Potency (DFO2036) | Potency (GB4) | Potency (ICS) | Potency (P94_40) | Potency (PC26) | Potency (W2)

CN1CCC2(CC1)CCN(C(=O)c1ccncc1)CC2
inactive: Potency [1] | activation [6] 7.12%

NS(=O)(=O)c1cc2c(cc1Cl)N[C@@H](C(Cl)Cl)NS2(=O)=O
inactive: Potency [1] | outcome [8] | Potency [4] | Potency (7G8) | Potency (CP203) | Potency (CP215) | Potency (CP260) | Potency (CP335) | Potency (DFO2036) | Potency (GB4) | Potency (ICS) | Potency (P94_40) | Potency (PC26) | Potency (TAB109)
